# Experimental data: article PMC7862700, “An all-to-all approach to the identification of sequence-specific readers for epigenetic DNA modifications on cytosine”
# Tests used:
# Test in all cases: DAPPL (digital affinity profiling via proximity ligation, sequencing); 10 mM Tris-HCl pH 7.5, 50 mM NaCl, 1 mM DTT, 4% glycerol, room temperature, 30 min; GST-TFs on glutathione beads, 16-mer random dsDNA library, 0.1% formaldehyde crosslink after washing; high values mean tight binding
# FLI1 = molecular target: T1, FLI1 (Homo sapiens, UniProt Q01543 1-452); conditions: protein: recombinant; tags: N-terminal GST; dsDNA, one strand shown
# T1 sequence: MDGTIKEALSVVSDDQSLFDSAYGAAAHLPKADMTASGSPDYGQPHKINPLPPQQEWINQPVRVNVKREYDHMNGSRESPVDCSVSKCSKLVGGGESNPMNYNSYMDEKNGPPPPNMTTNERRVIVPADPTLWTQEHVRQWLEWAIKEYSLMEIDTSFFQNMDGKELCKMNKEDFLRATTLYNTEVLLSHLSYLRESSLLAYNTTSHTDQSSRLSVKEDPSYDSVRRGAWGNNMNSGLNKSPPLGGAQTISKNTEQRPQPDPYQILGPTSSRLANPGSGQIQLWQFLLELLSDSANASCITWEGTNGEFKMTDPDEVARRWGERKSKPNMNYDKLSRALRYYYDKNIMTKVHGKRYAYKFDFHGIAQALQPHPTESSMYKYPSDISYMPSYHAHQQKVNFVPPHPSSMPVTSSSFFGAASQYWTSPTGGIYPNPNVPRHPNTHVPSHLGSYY
# In short: (§1)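 A tag-only sample was pooled with DNA-barcoded human transcription factors that had been expressed in yeast as GST fusions and captured on glutathione beads. The pools were incubated for 30 min at room temperature with 200 nmole of a random double-stranded 16-mer DNA library in Tris/NaCl/DTT/glycerol buffer, then washed, crosslinked with 0.1% formaldehyde, proximity-ligated (BsaI/T4 ligase, 1 h, 37 °C), PCR-amplified and sequenced on an Illumina NextSeq500. Binding signal is each hexamer's read frequency for a factor divided by its frequency for the tag-only sample.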
# ELK1 = molecular target: T2, ELK1 (Homo sapiens, UniProt P19419 1-428); conditions: protein: recombinant; tags: N-terminal GST; dsDNA, one strand shown
# T2 sequence: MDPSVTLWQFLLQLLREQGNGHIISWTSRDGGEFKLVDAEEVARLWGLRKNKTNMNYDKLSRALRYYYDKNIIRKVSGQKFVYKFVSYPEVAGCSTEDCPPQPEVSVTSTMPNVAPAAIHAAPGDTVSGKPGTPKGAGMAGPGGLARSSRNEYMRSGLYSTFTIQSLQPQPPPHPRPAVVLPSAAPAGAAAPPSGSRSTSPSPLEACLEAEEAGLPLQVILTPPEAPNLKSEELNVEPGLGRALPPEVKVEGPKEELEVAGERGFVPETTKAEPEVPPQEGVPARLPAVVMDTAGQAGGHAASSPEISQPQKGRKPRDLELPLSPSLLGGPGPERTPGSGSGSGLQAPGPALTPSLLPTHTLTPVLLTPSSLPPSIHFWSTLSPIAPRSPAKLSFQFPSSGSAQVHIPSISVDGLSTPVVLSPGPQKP
# In short: as §1
# GABPA = molecular target: T3, GABPA (Homo sapiens, UniProt Q06546 1-454); conditions: protein: recombinant; tags: N-terminal GST; dsDNA, one strand shown
# T3 sequence: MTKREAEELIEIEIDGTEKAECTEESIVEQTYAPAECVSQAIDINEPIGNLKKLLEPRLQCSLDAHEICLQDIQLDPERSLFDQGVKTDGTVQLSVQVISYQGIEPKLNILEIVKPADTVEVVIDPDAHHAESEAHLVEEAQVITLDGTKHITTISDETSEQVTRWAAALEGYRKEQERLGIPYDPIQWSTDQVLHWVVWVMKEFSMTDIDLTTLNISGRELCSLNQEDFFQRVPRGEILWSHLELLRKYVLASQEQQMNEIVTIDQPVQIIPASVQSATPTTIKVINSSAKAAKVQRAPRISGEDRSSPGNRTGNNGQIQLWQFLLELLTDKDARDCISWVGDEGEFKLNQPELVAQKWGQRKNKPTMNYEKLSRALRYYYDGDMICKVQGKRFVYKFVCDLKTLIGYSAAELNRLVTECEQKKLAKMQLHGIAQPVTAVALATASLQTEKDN
# In short: as §1
# ERG = molecular target: T4, ERG (Homo sapiens, UniProt P11308 1-479); conditions: protein: recombinant; tags: N-terminal GST; dsDNA, one strand shown
# T4 sequence: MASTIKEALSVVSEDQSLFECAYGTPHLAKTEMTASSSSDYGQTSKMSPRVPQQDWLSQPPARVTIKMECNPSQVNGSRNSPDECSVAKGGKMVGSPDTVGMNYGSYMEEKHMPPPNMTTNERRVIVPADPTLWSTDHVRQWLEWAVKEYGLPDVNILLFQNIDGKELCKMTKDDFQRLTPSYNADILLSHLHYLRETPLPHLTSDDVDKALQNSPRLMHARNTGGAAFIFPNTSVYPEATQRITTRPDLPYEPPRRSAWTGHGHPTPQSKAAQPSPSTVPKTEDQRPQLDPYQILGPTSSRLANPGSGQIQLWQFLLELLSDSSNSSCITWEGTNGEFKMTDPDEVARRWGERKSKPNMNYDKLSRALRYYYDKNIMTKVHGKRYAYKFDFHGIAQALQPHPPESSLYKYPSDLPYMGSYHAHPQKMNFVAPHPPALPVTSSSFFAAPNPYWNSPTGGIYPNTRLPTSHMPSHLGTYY
# In short: as §1
# ELF1 = ELF1 (Homo sapiens, UniProt P32519 1-619); conditions: protein: recombinant; tags: N-terminal GST; dsDNA, one strand shown
# In short: as §1
# EHF = molecular target: T5, EHF (Homo sapiens, UniProt Q9NZC4 1-300); conditions: protein: recombinant; tags: N-terminal GST; dsDNA, one strand shown
# T5 sequence: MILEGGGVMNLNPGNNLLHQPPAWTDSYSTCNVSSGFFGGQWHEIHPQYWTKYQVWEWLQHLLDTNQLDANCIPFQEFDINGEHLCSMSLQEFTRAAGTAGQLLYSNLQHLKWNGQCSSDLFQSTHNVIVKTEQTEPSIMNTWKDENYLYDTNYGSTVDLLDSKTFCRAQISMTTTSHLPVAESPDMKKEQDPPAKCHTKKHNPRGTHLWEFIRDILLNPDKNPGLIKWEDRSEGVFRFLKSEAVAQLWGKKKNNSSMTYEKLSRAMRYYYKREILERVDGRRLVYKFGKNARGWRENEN
# In short: as §1
# SPI1 = SPI1 (Homo sapiens, UniProt P17947 1-270); conditions: protein: recombinant; tags: N-terminal GST; dsDNA, one strand shown
# In short: as §1
# SPIB = SPIB (Homo sapiens, UniProt Q01892 1-262); conditions: protein: recombinant; tags: N-terminal GST; dsDNA, one strand shown
# In short: as §1
# ELK3 = molecular target: T6, ELK3 (Homo sapiens, UniProt P41970 1-407); conditions: protein: recombinant; tags: N-terminal GST; dsDNA, one strand shown
# T6 sequence: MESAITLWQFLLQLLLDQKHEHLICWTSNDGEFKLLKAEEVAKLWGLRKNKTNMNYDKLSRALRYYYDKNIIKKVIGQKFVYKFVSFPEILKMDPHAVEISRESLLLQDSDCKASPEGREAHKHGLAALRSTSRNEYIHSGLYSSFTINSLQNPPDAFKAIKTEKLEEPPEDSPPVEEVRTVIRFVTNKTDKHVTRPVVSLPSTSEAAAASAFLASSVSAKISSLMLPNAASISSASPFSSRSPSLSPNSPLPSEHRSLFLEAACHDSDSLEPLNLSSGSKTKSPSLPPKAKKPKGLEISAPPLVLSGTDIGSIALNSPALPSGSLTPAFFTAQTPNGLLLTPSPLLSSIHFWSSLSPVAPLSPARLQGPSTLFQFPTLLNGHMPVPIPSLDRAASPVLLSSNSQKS
# In short: as §1
# FEV = molecular target: T7, FEV (Homo sapiens, UniProt Q99581 1-238); conditions: protein: recombinant; tags: N-terminal GST; dsDNA, one strand shown
# T7 sequence: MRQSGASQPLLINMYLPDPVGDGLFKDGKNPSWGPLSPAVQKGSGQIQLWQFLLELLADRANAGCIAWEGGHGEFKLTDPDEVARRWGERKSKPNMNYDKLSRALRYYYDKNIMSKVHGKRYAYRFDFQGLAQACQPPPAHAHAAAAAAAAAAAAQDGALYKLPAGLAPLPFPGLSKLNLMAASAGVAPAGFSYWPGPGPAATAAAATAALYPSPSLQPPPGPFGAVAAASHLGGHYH
# In short: as §1
# ETV5 = ETV5 (Homo sapiens, UniProt P41161 1-510); conditions: protein: recombinant; tags: N-terminal GST; dsDNA, one strand shown
# In short: as §1
# HSF1 = HSF1 (Homo sapiens, UniProt Q00613 1-529); conditions: protein: recombinant; tags: N-terminal GST; chain copies: 3; dsDNA, one strand shown
# In short: as §1
# SPIC = molecular target: T8, SPIC (Homo sapiens, UniProt Q8N5J4 1-248); conditions: protein: recombinant; tags: N-terminal GST; dsDNA, one strand shown
# T8 sequence: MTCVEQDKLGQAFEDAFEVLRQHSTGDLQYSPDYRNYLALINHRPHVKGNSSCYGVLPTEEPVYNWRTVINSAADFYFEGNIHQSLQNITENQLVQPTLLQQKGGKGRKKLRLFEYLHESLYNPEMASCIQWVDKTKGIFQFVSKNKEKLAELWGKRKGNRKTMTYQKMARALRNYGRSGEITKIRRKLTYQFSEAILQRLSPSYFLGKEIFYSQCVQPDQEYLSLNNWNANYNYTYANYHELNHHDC
# In short: as §1
# ELF4 = ELF4 (Homo sapiens, UniProt Q99607 1-663); conditions: protein: recombinant; tags: N-terminal GST; dsDNA, one strand shown
# In short: as §1
# ELK4 = molecular target: T9, ELK4 (Homo sapiens, UniProt P28324-2 1-405); conditions: protein: recombinant; tags: N-terminal GST; dsDNA, one strand shown
# T9 sequence: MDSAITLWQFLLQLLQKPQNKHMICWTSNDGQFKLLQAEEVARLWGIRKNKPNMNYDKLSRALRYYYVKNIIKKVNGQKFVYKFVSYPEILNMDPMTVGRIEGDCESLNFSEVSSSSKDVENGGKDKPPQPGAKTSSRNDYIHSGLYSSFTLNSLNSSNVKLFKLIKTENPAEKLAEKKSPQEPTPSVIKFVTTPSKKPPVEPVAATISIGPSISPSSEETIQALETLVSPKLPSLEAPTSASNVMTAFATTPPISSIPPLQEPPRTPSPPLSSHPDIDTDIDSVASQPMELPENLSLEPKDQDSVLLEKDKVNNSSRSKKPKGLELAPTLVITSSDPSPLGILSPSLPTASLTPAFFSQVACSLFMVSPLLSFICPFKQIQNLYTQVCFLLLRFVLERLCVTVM
# In short: as §1
# ETV2 = molecular target: T10, ETV2 (Homo sapiens, UniProt O00321 1-342); conditions: protein: recombinant; tags: N-terminal GST; dsDNA, one strand shown
# T10 sequence: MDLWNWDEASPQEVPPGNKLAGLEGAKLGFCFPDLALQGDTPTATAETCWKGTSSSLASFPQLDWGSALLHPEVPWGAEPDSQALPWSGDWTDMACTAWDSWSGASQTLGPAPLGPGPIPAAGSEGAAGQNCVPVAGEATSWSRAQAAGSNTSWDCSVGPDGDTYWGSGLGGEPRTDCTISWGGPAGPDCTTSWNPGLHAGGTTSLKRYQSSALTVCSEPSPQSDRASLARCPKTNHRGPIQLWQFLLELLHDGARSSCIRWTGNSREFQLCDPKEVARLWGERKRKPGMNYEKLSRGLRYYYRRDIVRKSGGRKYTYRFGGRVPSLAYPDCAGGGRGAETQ
# In short: as §1
# ELF3 = molecular target: T11, ELF3 (Homo sapiens, UniProt P78545 1-371); conditions: protein: recombinant; tags: N-terminal GST; dsDNA, one strand shown
# T11 sequence: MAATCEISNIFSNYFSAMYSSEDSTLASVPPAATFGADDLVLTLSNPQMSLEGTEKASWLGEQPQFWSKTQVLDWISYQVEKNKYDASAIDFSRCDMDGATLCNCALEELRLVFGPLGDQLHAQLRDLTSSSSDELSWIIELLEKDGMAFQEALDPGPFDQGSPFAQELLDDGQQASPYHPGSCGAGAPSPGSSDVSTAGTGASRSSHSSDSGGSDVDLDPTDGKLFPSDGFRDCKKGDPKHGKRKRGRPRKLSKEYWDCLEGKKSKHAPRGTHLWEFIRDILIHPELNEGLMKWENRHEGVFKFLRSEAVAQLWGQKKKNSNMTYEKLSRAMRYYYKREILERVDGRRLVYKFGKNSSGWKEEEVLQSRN
# In short: as §1
# CRX = CRX (Homo sapiens, UniProt O43186 1-299); conditions: protein: recombinant; tags: N-terminal GST; dsDNA, one strand shown
# In short: as §1
# ETV1 = ETV1 (Homo sapiens, UniProt P50549 1-477); conditions: protein: recombinant; tags: N-terminal GST; dsDNA, one strand shown
# In short: as §1
# Chain of ETV5 (P41161 whole entry): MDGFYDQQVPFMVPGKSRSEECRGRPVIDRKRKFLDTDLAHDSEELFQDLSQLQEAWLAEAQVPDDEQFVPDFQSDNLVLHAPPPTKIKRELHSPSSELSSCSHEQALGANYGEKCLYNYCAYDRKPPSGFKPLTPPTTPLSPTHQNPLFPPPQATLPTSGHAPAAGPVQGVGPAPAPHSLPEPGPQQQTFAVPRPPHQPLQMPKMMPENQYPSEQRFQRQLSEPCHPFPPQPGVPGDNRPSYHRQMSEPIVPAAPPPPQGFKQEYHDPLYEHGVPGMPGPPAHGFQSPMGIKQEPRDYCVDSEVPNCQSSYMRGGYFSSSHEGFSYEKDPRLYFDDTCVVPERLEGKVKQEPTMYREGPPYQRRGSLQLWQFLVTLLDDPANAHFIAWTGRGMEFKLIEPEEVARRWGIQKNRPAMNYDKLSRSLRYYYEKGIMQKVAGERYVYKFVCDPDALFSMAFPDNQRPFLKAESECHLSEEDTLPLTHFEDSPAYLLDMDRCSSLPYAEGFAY
# Chain of HSF1 (Q00613 whole entry): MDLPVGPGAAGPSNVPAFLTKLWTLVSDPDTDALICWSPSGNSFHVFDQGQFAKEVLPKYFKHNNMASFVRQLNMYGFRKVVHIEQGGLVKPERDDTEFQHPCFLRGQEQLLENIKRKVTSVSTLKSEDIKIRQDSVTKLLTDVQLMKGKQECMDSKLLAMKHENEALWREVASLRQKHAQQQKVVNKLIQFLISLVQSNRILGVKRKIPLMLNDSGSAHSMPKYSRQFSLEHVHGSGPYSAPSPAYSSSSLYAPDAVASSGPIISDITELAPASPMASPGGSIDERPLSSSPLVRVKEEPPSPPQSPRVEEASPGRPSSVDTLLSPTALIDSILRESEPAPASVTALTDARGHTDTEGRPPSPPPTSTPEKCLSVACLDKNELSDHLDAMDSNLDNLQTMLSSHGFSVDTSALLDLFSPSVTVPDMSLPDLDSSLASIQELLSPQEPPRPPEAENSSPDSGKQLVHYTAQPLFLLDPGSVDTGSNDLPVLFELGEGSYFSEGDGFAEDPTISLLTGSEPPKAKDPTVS
# Chain of ELF1 (P32519 whole entry): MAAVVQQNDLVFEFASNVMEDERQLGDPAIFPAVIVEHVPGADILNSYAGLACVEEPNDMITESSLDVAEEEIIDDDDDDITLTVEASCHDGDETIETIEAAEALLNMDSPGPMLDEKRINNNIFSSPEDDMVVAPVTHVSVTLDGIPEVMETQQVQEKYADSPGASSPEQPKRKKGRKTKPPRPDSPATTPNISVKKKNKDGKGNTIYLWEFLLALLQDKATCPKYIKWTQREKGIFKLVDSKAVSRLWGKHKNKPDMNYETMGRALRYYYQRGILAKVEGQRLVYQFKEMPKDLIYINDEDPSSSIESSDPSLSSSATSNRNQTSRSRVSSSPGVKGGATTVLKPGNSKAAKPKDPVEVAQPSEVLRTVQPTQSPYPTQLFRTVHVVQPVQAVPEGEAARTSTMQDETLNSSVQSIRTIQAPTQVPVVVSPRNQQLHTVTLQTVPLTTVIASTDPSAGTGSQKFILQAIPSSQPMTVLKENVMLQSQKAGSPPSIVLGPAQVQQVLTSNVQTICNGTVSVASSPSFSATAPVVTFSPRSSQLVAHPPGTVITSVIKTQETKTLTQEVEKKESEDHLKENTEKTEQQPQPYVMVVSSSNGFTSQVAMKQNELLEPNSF
# Chain of ELF4 (Q99607 whole entry): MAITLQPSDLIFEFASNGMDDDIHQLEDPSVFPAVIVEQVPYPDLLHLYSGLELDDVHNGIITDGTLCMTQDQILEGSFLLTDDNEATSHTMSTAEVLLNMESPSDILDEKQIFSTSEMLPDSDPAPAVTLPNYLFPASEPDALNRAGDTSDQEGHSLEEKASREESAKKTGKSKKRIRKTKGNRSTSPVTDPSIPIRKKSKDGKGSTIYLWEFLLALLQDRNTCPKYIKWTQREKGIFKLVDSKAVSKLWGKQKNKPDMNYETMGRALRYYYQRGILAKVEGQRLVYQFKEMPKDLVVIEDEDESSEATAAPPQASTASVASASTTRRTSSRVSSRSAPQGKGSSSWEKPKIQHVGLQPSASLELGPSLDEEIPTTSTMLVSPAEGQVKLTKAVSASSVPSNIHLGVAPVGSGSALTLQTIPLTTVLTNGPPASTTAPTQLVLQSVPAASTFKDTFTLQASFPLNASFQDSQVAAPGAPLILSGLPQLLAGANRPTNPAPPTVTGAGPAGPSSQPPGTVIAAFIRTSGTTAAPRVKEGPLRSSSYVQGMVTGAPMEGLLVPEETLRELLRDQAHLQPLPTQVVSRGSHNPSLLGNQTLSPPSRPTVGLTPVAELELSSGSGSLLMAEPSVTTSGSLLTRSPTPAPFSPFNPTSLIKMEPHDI
# Chain of CRX (O43186 whole entry): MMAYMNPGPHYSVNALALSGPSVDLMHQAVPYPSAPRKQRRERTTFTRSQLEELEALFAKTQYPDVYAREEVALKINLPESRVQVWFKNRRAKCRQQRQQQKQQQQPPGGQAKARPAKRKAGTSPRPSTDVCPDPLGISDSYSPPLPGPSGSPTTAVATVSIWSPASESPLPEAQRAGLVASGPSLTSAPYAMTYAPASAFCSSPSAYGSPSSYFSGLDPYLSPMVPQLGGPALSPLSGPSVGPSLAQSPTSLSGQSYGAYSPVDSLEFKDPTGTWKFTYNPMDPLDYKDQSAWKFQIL
# Chain of ETV1 (P50549 whole entry): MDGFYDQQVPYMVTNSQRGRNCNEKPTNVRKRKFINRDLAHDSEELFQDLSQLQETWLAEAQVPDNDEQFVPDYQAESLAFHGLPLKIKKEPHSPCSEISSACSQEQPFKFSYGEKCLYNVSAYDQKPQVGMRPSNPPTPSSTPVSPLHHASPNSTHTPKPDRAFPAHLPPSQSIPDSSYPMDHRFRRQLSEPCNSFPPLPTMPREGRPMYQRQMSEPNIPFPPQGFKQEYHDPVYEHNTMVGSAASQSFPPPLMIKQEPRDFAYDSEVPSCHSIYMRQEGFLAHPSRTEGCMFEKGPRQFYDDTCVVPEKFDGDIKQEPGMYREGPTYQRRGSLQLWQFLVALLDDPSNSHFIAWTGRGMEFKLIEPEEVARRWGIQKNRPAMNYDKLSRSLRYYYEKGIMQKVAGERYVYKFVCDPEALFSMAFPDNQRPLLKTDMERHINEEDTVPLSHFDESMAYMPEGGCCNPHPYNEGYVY
# Chain of SPIB (Q01892 whole entry): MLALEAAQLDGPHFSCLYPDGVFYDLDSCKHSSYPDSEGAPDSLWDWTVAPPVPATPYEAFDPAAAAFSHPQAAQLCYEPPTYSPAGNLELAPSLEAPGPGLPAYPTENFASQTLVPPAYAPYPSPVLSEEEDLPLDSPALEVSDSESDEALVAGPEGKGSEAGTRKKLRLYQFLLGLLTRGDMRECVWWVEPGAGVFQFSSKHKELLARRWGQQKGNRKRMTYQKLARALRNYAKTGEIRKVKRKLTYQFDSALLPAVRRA
sequence,measurement,setting,value
TGGACT,binding signal,FLI1,"1.19 fold enrichment (6-mer frequency, TF over GST control)"
same,binding signal,ELK1,"1.27 fold enrichment (6-mer frequency, TF over GST control)"
same,binding signal,GABPA,"1.25 fold enrichment (6-mer frequency, TF over GST control)"
same,binding signal,ERG,"1.18 fold enrichment (6-mer frequency, TF over GST control)"
same,binding signal,ELF1,"1.26 fold enrichment (6-mer frequency, TF over GST control)"
same,binding signal,EHF,"1.3 fold enrichment (6-mer frequency, TF over GST control)"
same,binding signal,SPI1,"1.18 fold enrichment (6-mer frequency, TF over GST control)"
same,binding signal,SPIB,"1.41 fold enrichment (6-mer frequency, TF over GST control)"
same,binding signal,ELK3,"1.2 fold enrichment (6-mer frequency, TF over GST control)"
same,binding signal,FEV,"1.32 fold enrichment (6-mer frequency, TF over GST control)"
same,binding signal,ETV5,"1.33 fold enrichment (6-mer frequency, TF over GST control)"
same,binding signal,HSF1,"1.18 fold enrichment (6-mer frequency, TF over GST control)"
same,binding signal,SPIC,"1.31 fold enrichment (6-mer frequency, TF over GST control)"
same,binding signal,ELF4,"1.34 fold enrichment (6-mer frequency, TF over GST control)"
same,binding signal,ELK4,"1.25 fold enrichment (6-mer frequency, TF over GST control)"
same,binding signal,ETV2,"1.27 fold enrichment (6-mer frequency, TF over GST control)"
same,binding signal,ELF3,"1.19 fold enrichment (6-mer frequency, TF over GST control)"
same,binding signal,CRX,"1.06 fold enrichment (6-mer frequency, TF over GST control)"
same,binding signal,ETV1,"1.33 fold enrichment (6-mer frequency, TF over GST control)"
